Shown are actives, neighbours in structure and some others; about 11% of the full set was active somewhere.
GoLoco inh red – qHTS Assay for Inhibitors of RGS12 GoLoco Motif Activity (Red Fluorophore); Guanine nucleotide-binding protein G(i) subunit alpha-1 (Homo sapiens), P63096; Gai1:RGS12 GoLoco peptide FP, rhodamine, 10 min; Potency, µM (highest dose often 61.6 µM), without a hit: at the top dose activity, negative = inhibition, usual class: inhibitors; 230,000 compounds, 0.44% hits; AID 880, 2007; active means well fitted inhibition curve with a large enough effect, not every such curve was filed as active; inactive means no such curve, though single readings can be large or run the other way; further: potency means the concentration at half of the fitted maximal effect; on the % scale 0 is the no-effect control and ±100 the full control effect; nearly all actives have a fitted effect of over 30% in size
Target sequence (P63096 whole entry, looked up): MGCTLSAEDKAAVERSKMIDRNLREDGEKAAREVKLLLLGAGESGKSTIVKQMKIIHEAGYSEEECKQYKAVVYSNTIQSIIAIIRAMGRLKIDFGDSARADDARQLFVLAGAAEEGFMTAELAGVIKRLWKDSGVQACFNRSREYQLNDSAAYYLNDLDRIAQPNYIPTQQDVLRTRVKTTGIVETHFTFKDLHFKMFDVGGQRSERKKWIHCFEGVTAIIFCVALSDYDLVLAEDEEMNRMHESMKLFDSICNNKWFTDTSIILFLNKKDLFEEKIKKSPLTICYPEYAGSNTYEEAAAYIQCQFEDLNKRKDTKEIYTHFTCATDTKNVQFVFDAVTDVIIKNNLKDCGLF
PNC inhibitor – High Content Assay for Compounds that inhibit the Assembly of the Perinucleolar Compartment; 140,000 compounds, 3.1% hits; activity change (PNC), negative = inhibition, % at 10 µM; PC3M PTB-GFP, PNC prevalence imaging, 16 h; active compounds read low;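 active means readout at or below -70, meaning at least 70% loss of cells showing the perinucleolar compartment, a nuclear body marking cancer cells; inconclusive means readout between -30 and a set limit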;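 further: plate controls were DMSO wells for no effect and camptothecin positive control wells for full effect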
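PC3M cells stably expressing PTB-GFP, 750–1000 cells/well, treated 16 h at 37 °C with compound (23 nl of library stock), in duplicate. After paraformaldehyde fixation and Hoechst stain, imaged at 20x; PNC prevalence scored by image analysis.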
ALDH1A1 inh – qHTS Assay for Inhibitors of Aldehyde Dehydrogenase 1 (ALDH1A1); Aldehyde dehydrogenase 1A1 (Homo sapiens), P00352; Purified ALDH1A1, NADH fluorescence, propionaldehyde substrate; Potency, µM (highest dose often 75.3 µM), without a hit: at the top dose activity, negative = inhibition, usual class: inhibitors; 220,000 compounds, 7.3% hits;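 further: potency means the concentration at half of the fitted maximal effect; plate controls were no enzyme wells and a reference inhibitor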
HTT ATP protect – qHTS Multiplex Assay to Identify Dual Action Probes in a Cell Model of Huntington: Cytoprotection (ATP) | AID 1471, 2008 | PC12 HTT-Q103 induced, cytoprotection, ATP luminescence, 40 h | Potency, µM (doses to about 56.4 µM), for the others: cytoprotection (ATP increase), actives largely listed as activators | 230,000 compounds, 0.14% hits; active means well fitted curve in the direction sought with a large enough effect; inconclusive means small, poorly fitted or top-dose-only effect, or another doubt; inactive means no such curve, though single readings can be large; an effect the other way counts as inactive or inconclusive; further: potency means the concentration at half of the fitted maximal effect; % of control where 0% means no effect; nearly all actives have a fitted effect of over 45% in size
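PC12 cells stably carrying ecdysone-inducible Htt exon 1 (Q103)–GFP were induced with 100 nM tebufenozide (final) alongside library compounds in a dose series. Cytoprotection was scored as retained ATP by ATPlite luminescence.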
HPGD inh – qHTS Assay for Inhibitors of HPGD (15-Hydroxyprostaglandin Dehydrogenase). 150,000 compounds, 4.3% hits. Potency, µM, inactives show at the top dose activity change, negative = inhibition, actives largely listed as inhibitors. 15-hydroxyprostaglandin dehydrogenase [NAD(+)] (Homo sapiens), P15428. AID 894, 2007. purified HPGD, NADH fluorescence kinetic, PGE2 substrate; further: potency means the concentration at half of the fitted maximal effect; on the % scale 0 is the no-effect control and ±100 the full control effect
Target sequence (P15428 whole entry, looked up): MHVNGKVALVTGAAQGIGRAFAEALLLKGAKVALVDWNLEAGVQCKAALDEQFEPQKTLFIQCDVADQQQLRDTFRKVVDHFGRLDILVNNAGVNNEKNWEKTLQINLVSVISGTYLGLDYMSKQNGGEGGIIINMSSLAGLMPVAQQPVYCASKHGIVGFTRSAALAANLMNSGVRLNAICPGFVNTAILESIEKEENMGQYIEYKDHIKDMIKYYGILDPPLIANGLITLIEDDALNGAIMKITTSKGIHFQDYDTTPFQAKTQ
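NADH formation kinetics: reaction with 30 uM PGE2 and 1 mM NAD+ (final), 20 nM enzyme, Tris-HCl pH 8 with Tween 20, after 15 min compound preincubation at room temperature. Fluorescence change, last versus first of five reads.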
HttQ103 aggreg – qHTS Multiplex Assay to Identify Dual Action Probes in a Cell Model of Huntington: Aggregate Formation (GFP) | AID 1688, 2009 | 220,000 compounds, 1.1% hits | PC12 HttQ103-GFP aggregates, Acumen cytometry, 40 h | Potency, µM (doses to about 46.1 µM), without a hit: top-dose activity change, negative = inhibition, actives largely listed as inhibitors; active means well fitted curve in the direction sought with a large enough effect; inconclusive means small, poorly fitted or top-dose-only effect, or another doubt; inactive means no such curve, though single readings can be large; an effect the other way counts as inactive or inconclusive; further: potency means the concentration at half of the fitted maximal effect; on the % scale 0 is the no-effect control and ±100 the full control effect; nearly all actives have a fitted effect of over 60% in size
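Aggregate formation scored by laser-scanning cytometer (488 excitation, 500–530 emission) in lysed PC12 cells expressing Q103-GFP after 100 nM tebufenozide induction; library tested in dose series, with ATPLite reagent added in the multiplex.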
An asterisk follows results filed as active; ? = inconclusive; · = no result shown; [ ] = another dose, or the depositor's remark. Unless noted, the call rests on the fitted dose curve; in most records, active means well fitted inhibition curve with a large enough effect (not every such curve was filed as active); inconclusive means small, poorly fitted or top-dose-only effect, or another doubt; inactive means no such curve, though single readings can be large or run the other way.

SMILES | GoLoco inh red | PNC inhibitor | ALDH1A1 inh | HTT ATP protect | HPGD inh | HttQ103 aggreg
CNC(=S)N(Cc1ccc2c(c1)OCO2)C1CC(=O)N(c2ccc(F)cc2)C1=O (stereo not drawn) | -23% | 3 | -2% | -1%[10 µM] | -6% | 8%
Cn1c(SCc2cnc(-c3ccccc3)s2)nnc1C1COc2ccccc2O1 (stereo not drawn) | 0% | 75 | 13µM* | -5%[10 µM] | 25µM* | -3%
Cc1ccc(S(=O)(=O)Nc2cccnc2)cc1 | 1% | 78 | 7% | -2% | -7% | 8%
CC(C)C(=O)Nc1cccc(-c2cnc3ccccc3n2)c1 | 3% | -96* | -6% | -13% | -7% | -10%[1.84 µM]
Cc1ccc(S(=O)(=O)NN=C2CCN(Cc3ccccc3)CC2)cc1 | -2% | 0 | 3.5µM* | · | -4% | -8%
COc1ccccc1NC(=O)CSc1ccc2nnc(-c3cccnc3)n2n1 | 3% | -22 | 17% | -15% | -11% | -10%
O=C(c1ccc(Cl)c(S(=O)(=O)N2CCCC2)c1)N1CCN(c2ncccn2)CC1 | 64% | · | -11% | 12% | · | 8%
S=c1[nH]nc(C2CCCCC2)n1/N=C/c1cccs1 | -3% | 55 | 22µM* | -2% | 13µM* | -4%
CCCc1cc2c(c(=O)o1)C(O)C1OC1C2=O (stereo not drawn) | · | · | 4µM* | -62%[10 µM] | · | ·
OCCN(CO)CO | 1%[14.2 µM] | · | 4%[13.5 µM] | -3%[10 µM] | -2% | ·
C[N+](C)(C)CC(=O)N/N=C\c1ccncc1 | 0%[14.2 µM] | · | -4%[13.5 µM] | 3%[10 µM] | -7% | ·
C=CCNC(=O)/C(=C/c1cn(-c2ccccc2)nc1-c1cccc([N+](=O)[O-])c1)NC(=O)c1ccccc1 | · | 14 | 1µM* | 15%[10 µM] | · | 32%
C=CCn1c(SCC(=O)N2CCCC2)nc2cc(C(=O)NCC3CCCO3)ccc2c1=O (stereo not drawn) | 7% | 9 | ? | -17%[0.074 µM] | ? | 2%
CC1CC(C)CN(C(=O)COC(=O)CCc2nc3ccccc3c(=O)[nH]2)C1 (stereo not drawn) | -5% | -4 | 3.5µM* | 9%[10 µM] | -9% | 0%
COc1ccc(-c2nc(-c3ccccn3)nc(N3CCN(C)CC3)c2C#N)cc1 | -5% | · | 14µM* | -44% | · | -6%
CCN(CC)c1cccc(O)c1 | 13% | · | ? | -9% | 1% | ·
Cc1cccc(Oc2nc(CN3CCOCC3)nc3sc4c(c23)CCCC4)c1 | 3% | -104* | ? | -14%[10 µM] | -16% | 7%
O=C(NCCN1CCOCC1)c1cc2sccc2n1Cc1ccc(F)cc1 | 2% | 13 | -14% | -16% | 25µM* | 27%
COc1ccc(C2C(C(C)=O)=C(O)C(=O)N2c2nccs2)c(OC)c1 (stereo not drawn) | 9% | · | 3% | -18% | · | -21%[9.22 µM]
CCOC(=O)CSc1nnc(CNc2cccc(Cl)c2)n1-c1ccccc1 | 0% | -21 | ? | 8% | 3% | -21%
O=C(NCCc1ccccc1)c1ccc(-c2ccccc2C(F)(F)F)o1 | -3% | 61 | 25µM* | · | ? | 1%
O=c1oc2ccccc2c(NCCO)c1[N+](=O)[O-] | 12% | · | 6% | 11%[10 µM] | · | 9%
Cc1cc(C)c2c(=O)n(CC(=O)N3CCC(N4CCCCC4)CC3)sc2n1 | -50% | 0 | 13µM* | -26% | 13µM* | 3%
CCCCc1nc(SCc2ccc([N+](=O)[O-])cc2)n[nH]1 | -8% | · | -5% | -15% | · | 2%
COc1ccc(Oc2c(C)oc3c(CN4CCOCC4)c(O)ccc3c2=O)cc1 | 8% | 58 | ? | 1% | ? | -16%
SMILES | GoLoco inh red | PNC inhibitor | ALDH1A1 inh | HTT ATP protect | HPGD inh | HttQ103 aggreg
O=C1CCC/C1=C\c1ccccc1 | 13% | · | ? | 6%[10 µM] | · | ?
CN(C)CCNS(=O)(=O)c1ccc(Cl)cc1 | 1% | -100* | 2% | -14%[0.074 µM] | -15% | 12%
O=C(c1ccc(Cn2cc(Br)cn2)o1)n1cccn1 | 7% | -83* | -13% | 12%[10 µM] | -2% | -5%
Cc1ccc(C)c(-c2csc(NC(=O)c3cnccn3)n2)c1 | 8% | · | 0% | -30% | · | -10%
O=C1OC(c2ccccc2)=C/C1=C\N1CCOCC1 | 4% | ? | 11µM* | -24% | -6% | ?
Cc1ccc2[nH]c(=O)c(CN(CCCO)S(=O)(=O)c3c(C)ccc4nsnc34)cc2c1 | 5% | -80* | 13µM* | -26%[10 µM] | -9% | 13%
CCc1nc2c(sc3nc4c(cc32)COC(C)(C)C4)c(=O)n1Cc1ccco1 | 2% | ? | 2.5µM* | -30% | -27% | -8%
COc1ccc(NS(=O)(=O)c2ccc(SC)cc2)c(OC)c1 | -22% | ? | 8.9µM* | 9% | -11% | -18%
Cc1ccc(N2C(=O)[C@@H]3C(C(=O)C(c4ccccc4)c4ccccc4)=NN[C@@H]3C2=O)cc1 | 3% | ? | 22µM* | 43%[10 µM] | -14% | -7%
CCOC(=O)CCN1C(=O)[C@H]2[C@H]3[C@H](O)[C@H](O)C/C(=N/NC(=O)OCc4ccc(OC)cc4)[C@H]3CC[C@@H]2C1=O | · | · | -5%[13.5 µM] | 5%[10 µM] | · | ·
Cc1ccc(Nc2c(-c3ccc(N4CCOCC4)cc3)nc3ncccn23)cc1 | 8% | 34 | ? | · | -12% | 1%
COc1ccc(CN2C(=O)c3cccnc3C2Nc2ccc(OC)c(Cl)c2)cc1 (stereo not drawn) | 12% | -5 | -4% | -1% | -29% | 2%
Cc1nn(Cc2cccc(C(=O)NC34CC5CC(CC(C5)C3)C4)c2)c(C)c1Br | 7% | 42 | ? | 13%[10 µM] | -17% | 20µM*
CCc1cc(C(=O)OC)c(NC(=O)CCC(=O)O)s1 | -3% | -27 | 18µM* | 15%[10 µM] | 13µM* | 8%
CCOC(=O)OCC1OC(C#Cc2ccccc2)C=CC1Oc1cccc(N(C)C)c1 (stereo not drawn) | · | · | ? | 6%[10 µM] | · | ·
COC(=O)C1CCN(C2=C(NS(=O)(=O)c3ccc(Cl)cc3)C(=O)c3ccccc3C2=O)CC1 | -2% | · | · | -14%[10 µM] | · | -37%[9.22 µM]
CC(=O)Cn1ncc(Br)c(Br)c1=O | 11% | · | 3.5µM* | -49% | · | 12%[9.22 µM]
CCc1cccc(CC)c1NC(=O)CSc1nc2ccc(N3C(=O)C4C(C3=O)[C@H]3C=C[C@@H]4C3)cc2s1 (stereo partly drawn) | 2µM* | -24 | 18µM* | -6%[10 µM] | 20µM* | -7%
N#CCCN1CCN(C2=NC(=O)/C(=C\c3cccs3)S2)CC1 | -5% | · | 25µM* | -28%[10 µM] | · | 5%
O=C(CSc1nnnn1Cc1ccccc1)Nc1ccc2c(c1)OCCO2 | 6% | -10 | 8.9µM* | 20% | -14% | 2%

High-throughput results (PubChem)
